D2 antag: antagonists of human D2 dopamine receptor; HEK293 TREx D2 cells, calcium flux, dopamine EC80; inhibition, % at 10 µM; hit rate 2% among 340,000; AID 485344; in the data active means inhibition above about 30%; inactive means below that, where a call was filed; further: 0% is about no effect
Target sequence (P14416 whole entry, looked up): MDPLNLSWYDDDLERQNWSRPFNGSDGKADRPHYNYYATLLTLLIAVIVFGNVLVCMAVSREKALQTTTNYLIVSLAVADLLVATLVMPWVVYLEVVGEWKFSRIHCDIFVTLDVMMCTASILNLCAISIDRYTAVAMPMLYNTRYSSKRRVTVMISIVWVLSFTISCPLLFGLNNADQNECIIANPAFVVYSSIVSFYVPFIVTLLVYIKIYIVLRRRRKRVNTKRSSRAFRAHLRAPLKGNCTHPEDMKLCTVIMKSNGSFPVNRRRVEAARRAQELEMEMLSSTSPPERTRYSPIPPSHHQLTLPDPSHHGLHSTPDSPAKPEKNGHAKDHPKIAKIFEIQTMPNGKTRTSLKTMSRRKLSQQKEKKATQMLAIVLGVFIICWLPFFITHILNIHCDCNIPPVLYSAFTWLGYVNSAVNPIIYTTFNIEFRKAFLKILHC
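Antagonism is scored as inhibition of an EC80 dopamine-evoked calcium signal in a force-coupled, tetracycline-inducible HEK293 T-REx D2 line, with compound present 180 s before agonist.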
D2 PAM-1: potentiates the human D2 dopamine receptor allosterically; DiscoveRx D2 beta-arrestin cells, luminescence, 90 min; 100% = 57 uM dopamine signal; potentiation, % (no concentration beside the values); hit rate 0.23% among 360,000; AID 624464; in the data active means potentiation above about 50%; inconclusive means mostly about 30% to 49%
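PathHunter beta-arrestin assay in DiscoveRx D2 cells. Compounds were added with an EC20 of dopamine (50 nM final) for 90 min at 37 deg C. Luminescence was read 1 h after detection reagent, with 57 uM dopamine as the EC100 control.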
D2 PAM-2: positively modulates the human D2 dopamine receptor allosterically; hit rate 0.34% among 340,000; P14416; potentiation, % at 10 µM; AID 485347; HEK293 T-REx D2, calcium flux, EC20 dopamine potentiation;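 active means potentiation over 3 SD above the plate norm, cut at about 30% in these data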; further: 0% is about no effect
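Calcium flux readout, no-wash dye, 1 read/s. Inducible HEK293 Trex D2 line, overnight 30 C. Compound alone 180 s (agonist flags), then EC20 dopamine, another 180 s to score potentiation.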
D2 ag-1: D2 dopamine receptor (human) agonism; HEK293 T-REx D2 cells, calcium flux agonist mode; activation, % at 2 µM; AID 485358; hit rate 0.53% among 340,000;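 active means activation over 3 SD above normal in the single-dose calcium agonist read, cut at about 30% in these data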; further: 0% is about no effect
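Agonism scored from kinetic calcium signal (1 read/sec, 180 s) following compound pin transfer, after a 10 s baseline. Cells: HEK293 Trex line expressing inducible D2 receptor coupled to calcium, dye-loaded after overnight culture at 30 C.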
D2 ag-2: human D2 receptor agonism in beta-arrestin assay. DiscoveRx PathHunter D2 beta-arrestin, luminescence, 90 min; 100% = 57 uM dopamine signal. activation, % (concentration not given with the values). hit rate 0.084% among 360,000. AID 624465; in the data active means activation above about 40%; inconclusive means between about 15% and that limit
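Agonist mode: compounds alone added to overnight-plated D2 PathHunter cells for 90 min at 37 C, with 57 uM final dopamine (EC100) defining full response. Beta-arrestin recruitment detected by chemiluminescent reagent, read after 1 h at ambient temperature.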
* marks the source's active call; other numbers are inactive results; ? = inconclusive; · = not tested or not shown. A selection: hits, their analogues and other compounds. The true share with any hit is near 2.4%.

SMILES	D2 antag	D2 PAM-1	D2 PAM-2	D2 ag-1	D2 ag-2
COc1cc(Cl)ccc1OCc1cc(C(=O)N2CCN(C)C(=O)[C@@H]2C)no1	·	4	·	·	0
Cn1nc(C(F)(F)F)c2cc(C(=O)Nc3ccc(F)cc3F)sc21	-5	-20	11	0	3
CCCCCN(C(=O)CSc1n[nH]c(-c2ccc(C)cc2)n1)c1c(N)n(CCCC)c(=O)[nH]c1=O	3	-11	-11	-1	-1
Cn1cnc(S(=O)(=O)N2CCCC(C(=O)NCc3ccc(F)cc3)C2)c1 (stereo unspecified)	·	·	4	-2	·
O=C1C2CCc3ccccc3C2N1c1ccccc1 (stereo unspecified)	-4	1	7	-1	-4
COc1cc(C2CC(=O)n3c(nc4ccccc43)S2)cc(OC)c1OC (stereo unspecified)	-2	·	30*	0	·
COc1ccc(OC)c(NC(=O)c2cccc(N3C(=O)C4C5C=CC(C6CC56)C4C3=O)c2)c1 (stereo unspecified)	2	-9	40*	-1	7
COc1ccc(/C=N/Nc2nnc(C)n2N)cc1OC	-1	57*	10	0	?
OC(CN1CCN(c2cccc(Cl)c2)CC1)c1ccccc1 (stereo unspecified)	53*	-28	-13	10	3
COc1ccc(NS(=O)(=O)c2cccc(C(=O)NC3CCN(Cc4ccccc4)CC3)c2)cc1	16	-24	-8	0	-1
FC(F)(F)c1cccc(N2CCN(Cc3ccoc3)CC2)c1	103*	-14	-29	0	-1
COc1ccc(N2CCN(C(=O)CCS(=O)(=O)c3ccc(OC)cc3)CC2)cc1	-10	-4	32*	0	0
COc1ccc(C(=O)NCCS(=O)(=O)N2CCCC2)cc1	-67	9	7	0	2
Cc1ccccc1/C=C\c1nc2ccccc2c(=O)[nH]1	33*	-7	-7	1	-1
O=C(c1ccc(Br)cc1)c1coc2ccc(O)cc12	·	5	·	·	1
CN(C)S(=O)(=O)c1ccc(N2CCCC2)c(C(=O)NNC(=O)COc2ccccc2F)c1	57*	2	-5	1	-1
Cc1cc(NC(=O)c2cc(-c3cccs3)nc3ccccc23)no1	37*	-2	0	0	7
COc1ccc(NC(=O)CCN2C(=O)c3ccncc3C2=O)cc1OC	34*	-14	0	0	-6
CC(=O)Oc1ccccc1N(C(C)=O)S(=O)(=O)c1ccc2ccccc2c1	-12	-6	0	1	-2
COC(=O)c1ccc(NC(=O)CSc2nnnn2C2CCCCC2)cc1	42*	-9	-1	0	7
c1ccc(COc2ccc(OCCCCN3CCCCC3)cc2)cc1	-15	-44	-11	0	4
CCOC(=O)C1=C(COC(=O)COc2ccc(Br)cc2)NC(=O)NC1C (stereo unspecified)	83*	15	0	0	6
CCOC(=O)c1c(NC(=O)COc2cccc(C(F)(F)F)c2)sc2c1CCC(C)C2 (stereo unspecified)	·	·	-4	-1	·
CCc1cccc(C)c1Nc1c(-c2ccc(N3CCOCC3)cc2)nc2ncccn12	·	·	1	5	·
CC1(C)CC(=O)C(=Cc2cn(-c3ccccc3)nc2-c2ccc(Cl)cc2)C(=O)C1	32*	-7	5	0	-2
SMILES	D2 antag	D2 PAM-1	D2 PAM-2	D2 ag-1	D2 ag-2
CSc1ccc(S(=O)(=O)NCC(=O)OCC(=O)NCCc2ccccc2)cc1[N+](=O)[O-]	33*	3	14	-1	2
COc1cc(OC)c2ccc(=O)oc2c1C(CCN1CCCC(C)C1)c1ccc2c(c1)OCO2 (stereo unspecified)	83*	-22	-18	-1	-2
O=C(NCCc1cnc[nH]1)Nc1cccc(C(F)(F)F)c1	40*	-65	-10	0	-3
Cc1nc(N2CCCC2)c2c(C(=O)N3CCN(c4cc(Cl)ccc4C)CC3)c(C)oc2n1	·	·	-7	-1	·
CN(Cc1ccccc1)C(=O)C1CCN(S(=O)(=O)c2cccc3nsnc23)CC1	-25	-2	-9	0	0
Cc1n[nH]c(C)c1Sc1ccccc1N	-7	0	-8	0	3
CC(C)OC(=O)CSc1nnc2c3ccccc3n(C)c2n1	37*	-1	7	-1	-3
COCCn1c(=S)[nH]c2cc(C(=O)NCCCN3CCOCC3)ccc2c1=O	-6	-5	12	1	-1
Cc1ccc(NC(=O)CNCc2cccs2)c(Br)c1	32*	-5	8	0	-1
COc1cccc(-c2noc(C3CCCN(C(=O)c4ccc(F)cc4F)C3)n2)c1 (stereo unspecified)	33*	0	19	-1	-4
CCc1cc2c(NC(Cc3c[nH]c4ccccc34)C(=O)O)nc(C)nc2s1 (stereo unspecified)	34*	4	-1	-2	4
CC(=O)c1ccc(N2CCN(C(=O)c3cccc(Oc4ccccc4)c3)CC2)cc1	35*	-2	-5	1	7
COc1ccc(-c2noc(CSc3nnc(-c4ccncc4)n3-c3ccccc3)n2)cc1	·	·	-1	2	·
CCOC(=O)CSc1nc(C)nc2c1sc1nc(C)c(C(C)=O)c(-c3ccc(OC)cc3)c12	40*	-9	5	3	-2
COc1ccc(NC(=O)CSc2nnc(Cc3ccccc3)c(=O)n2N)cc1OC	-6	-11	4	0	-5
Cc1ccc(S(=O)(=O)N(C(=O)c2ccco2)c2cc3sc(=O)oc3c3ccccc23)cc1	-1	63*	2	0	?
COc1ccc(NC(=O)Cn2c(=O)c3cc(Cl)ccc3n3nncc23)cc1	·	·	17	-1	·
Cc1cccc(C)c1NC(=O)C(=O)NCC(c1cccnc1)N1CCc2ccccc21 (stereo unspecified)	·	·	3	0	·
CCCN1CCc2c(sc(NC(=O)c3ccc(S(=O)(=O)N(C)c4ccccc4)cc3)c2C(N)=O)C1	-4	-12	0	78*	-7
N/C(Cc1ccc(Cl)cc1)=N\OC(=O)c1cccc2ccccc12	-7	86*	-9	2	?
COc1ccc(CCNC(=O)C2CC(=O)N(C3CCCCCCC3)C2)cc1OC (stereo unspecified)	93*	0	-23	0	-3
CC(C)CC(=O)N1CCN(Cc2cccc(F)c2)CC1	-10	-5	0	16	4
CCc1ccc(S(=O)(=O)c2cn(CC(=O)Nc3ccc(F)c(Cl)c3)c3ccccc3c2=O)cc1	·	·	-17	·	·
Cc1cc(C)nc(NC(=NCCc2c[nH]c3ccccc23)NC(=O)C(C)(C)C)n1	-9	-7	-5	0	-2
COC(=O)c1c(NC(=O)c2ccco2)sc(C(=O)N(C)C)c1C	-21	-12	77*	1	-3
CCCCOc1ccc(N2CC(C(=O)NCCc3ccc(OC)c(OC)c3)CC2=O)cc1 (stereo unspecified)	-12	-10	·	-1	0
O=C(CN1CCN(S(=O)(=O)c2ccc(Br)cc2)CC1)Nc1ccc(F)cc1F	6	-8	0	-1	5

Screening results deposited in PubChem by National Center for Advancing Translational Sciences (NCATS).
